{"source": "PubChem BioAssay (Tox21)", "note": "Several values for one entry are separate records, joined by “and”; a condition that tells them apart may be missing. Identical values can stand only once. Records with an inconclusive call do not appear. Where a structure was tested more than once in an assay, its records may differ in their call. Activity calls are given as the source filed them. Calls follow the shape of the dose curve; as a rule, active = well fitted activation curve with a large enough effect in the repeat runs; inconclusive = weak or mixed curves; inactive = flat fitted curve, though single readings scatter. % is scaled to controls: 0 for no effect and ±100 for the full control effect; potency is read from the fitted curve at half-maximal effect.", "data": [{"assay": "A CellTox Green Cytotoxicity Assay to monitor cytotoxicity in HepG2 cells - 8 hour (AID 1224890); also: nearly all actives have a fitted effect of over 45% in size", "conditions": "CellTox Green fluorescence; series mostly up to 76.8 µM; cytotoxicity increase: at the top concentration", "text": "National Center for Advancing Translational Sciences [NCATS]\nNIH Chemical Genomics Center [NCGC]\nU.S. Environmental Protection Agency [EPA]\nNational Institutes of Environmental Health Sciences [NIEHS]\nNational Toxicology Program [NTP]\nCell-based models are critical for drug discovery. Determining the natural cytotoxic effects resulting from test compounds is an essential research activity. A CellTox Green Cytotoxicity Assay to monitor cytotoxicity in real time of continues cell culture during 40 hours of the compound treatment was used to screen Tox21 10K library compounds in HepG2 cells. CellTox Green Cytotoxicity Assay is a nonlytic, homogeneous, biofluorescent method to measure cytotoxicity in cell culture after experimental manipulation. The assay system uses a proprietary asymmetric cyanine dye that is excluded from viable cells but preferentially stains the dead cell's DNA. […] Viable cells produce no appreciable increases in fluorescence. Therefore, the fluorescence signal produced by the binding interaction with dead cell DNA is proportional to cytotoxicity.\nThe mixture of HepG2 cell suspension and reagents were dispensed at 600cells/6 ul/well in 1536-well tissue culture treated black solid bottom plates using a Multidrop dispenser. After the assay plates were incubated at a 37 C/5% CO2 incubator for 5 hours, 23 nL of compounds dissolved in DMSO, positive and negative controls was transferred to the assay plate by a pintool work station. The plates were incubated at 37 C for 40 hours. The fluorescence intensity were measured at 0h, 8h, 16h, 24h, 32h and 40h time points using ViewLux plate reader during compound treatment.", "values": [{"smiles": "FC(Cl)(Cl)C(F)(Cl)Cl", "cytotoxicity increase": "2.99% (inactive)"}, {"smiles": "CON(C)C(=O)Nc1ccc(Cl)cc1", "cytotoxicity increase": "-0.48% (inactive)"}, {"smiles": "CC(C)(c1ccccc1)c1cc(-n2nc3ccccc3n2)c(O)c(C(C)(C)c2ccccc2)c1", "cytotoxicity increase": "-0.0641% [at 35.3 µM] (inactive)"}, {"smiles": "CC(Cl)C(=O)O", "note": "(stereo not given)", "cytotoxicity increase": "0.461% (inactive)"}, {"smiles": "O=C(O)C(O)C(O)C(=O)O", "note": "(stereo not given)", "cytotoxicity increase": "6.19% (inactive)"}, {"smiles": "CCOP(=O)(SC(C)CC)N1CCSC1=O", "note": "(stereo not given)", "cytotoxicity increase": "-7.96% (inactive)"}, {"smiles": "CCOC(=O)c1cncn1C(C)c1ccccc1", "note": "(stereo not given)", "cytotoxicity increase": "0.0736% [at 35.3 µM] (inactive)"}, {"smiles": "Nc1cccc2ccccc12", "Potency": "inactive"}, {"smiles": "CC(C)C1(C)N=C(c2ncccc2C(=O)O)NC1=O", "note": "(stereo not given)", "cytotoxicity increase": "1.63% (inactive)"}, {"smiles": "CCC1(CC)C(=O)NC(=O)NC1=O", "cytotoxicity increase": "-13% [at 35.3 µM] (inactive)"}, {"smiles": "C[N+]1(CCF)[C@@H]2CC[C@H]1CC(OC(=O)C(O)(c1ccccc1)c1ccccc1)C2", "note": "(stereo not given in full)", "cytotoxicity increase": "-0.0642% [at 35.3 µM] (inactive)"}, {"smiles": "CC(Oc1cc(Cl)c(Cl)cc1Cl)C(=O)O", "note": "(stereo not given)", "cytotoxicity increase": "0.94% (inactive)"}, {"smiles": "Clc1ccc2ccccc2c1", "cytotoxicity increase": "-5.14% (inactive)"}, {"smiles": "O=C(O)c1cc(Cl)ccc1Cl", "cytotoxicity increase": "-5.49% (inactive)"}, {"smiles": "CCc1cnc(C2=NC(C)(C(C)C)C(=O)N2)c(C(=O)O)c1", "note": "(stereo not given)", "Potency": "inactive"}, {"smiles": "CCN(C(C)=O)c1cccc(-c2ccnc3c(C#N)cnn23)c1", "cytotoxicity increase": "-7.21% [at 35.3 µM] (inactive)"}, {"smiles": "O=C(O)C(Cl)(Cl)Br", "cytotoxicity increase": "4.55% (inactive)"}, {"smiles": "CCOP(=S)(S)OCC", "cytotoxicity increase": "2.78% (inactive)"}, {"smiles": "O=C(Cl)OCCOCCOC(=O)Cl", "cytotoxicity increase": "-7.43% (inactive)"}, {"smiles": "C#C[C@]1(O)CC[C@H]2[C@@H]3CCC4=CC(=O)CCC4=C3C=C[C@@]21CC", "cytotoxicity increase": "-1.48% [at 35.3 µM] (inactive)"}, {"smiles": "CCCC(C)(COC(N)=O)COC(=O)NC(C)C", "note": "(stereo not given)", "Potency": "inactive"}, {"smiles": "C[C@H]1O[C@H](OC2[C@@H](O)[C@@H](O)C(O)[C@H](O)[C@H]2O)[C@@H](N)C[C@@H]1N=C(N)C(=O)O", "note": "(stereo not given in full)", "cytotoxicity increase": "-6.01% (inactive)"}, {"smiles": "O=S(=O)(c1ccccc1)c1ccccc1", "cytotoxicity increase": "13.4% (inactive)"}, {"smiles": "CCNC(=O)NC(=O)/C(C#N)=N/OC", "cytotoxicity increase": "5.35% (inactive)"}, {"smiles": "O=C1CC[C@@]2(O)[C@H]3Cc4ccc(O)c5c4[C@@]2(CCN3CC2CC2)[C@H]1O5", "cytotoxicity increase": "-4.62% [at 35.3 µM] (inactive)"}, {"smiles": "O=C(O)COc1cc(Cl)c(Cl)cc1Cl", "Potency": "inactive"}, {"smiles": "C1CCNCC1", "cytotoxicity increase": "-2.2% (inactive)"}, {"smiles": "Cc1ccc2c(C)cccc2c1", "cytotoxicity increase": "-3.1% (inactive)"}, {"smiles": "CC(C)(C)NCC(O)c1cc(Cl)c(N)c(C(F)(F)F)c1", "note": "(stereo not given)", "cytotoxicity increase": "-18.7% [at 35.3 µM] (inactive)"}, {"smiles": "O=C(O)c1ccc(=O)[nH]c1", "cytotoxicity increase": "4.07% [at 35.3 µM] (inactive)"}, {"smiles": "CN[C@@H](C)[C@H](O)c1ccccc1", "cytotoxicity increase": "2.03% [at 35.3 µM] (inactive)"}, {"smiles": "CCCCC#N", "cytotoxicity increase": "-1.06% (inactive)"}, {"smiles": "Nc1ccccc1C(=O)OCCc1ccccc1", "Potency": "inactive and 24.5 µM (active)"}, {"smiles": "Cc1nc(N(C)C)nc(OC(=O)N(C)C)c1C", "cytotoxicity increase": "8.08% (inactive)"}, {"smiles": "CCCCCCCCCCCCN(C)C", "cytotoxicity increase": "8.11% (inactive)"}, {"smiles": "CCCN(CCC)C(=O)Cc1c(-c2ccc(Cl)cc2)nc2ccc(Cl)cn12", "cytotoxicity increase": "13.6% [at 35.3 µM] (inactive)"}, {"smiles": "c1ccc2c(c1)sc1ccccc12", "Potency": "inactive"}, {"smiles": "CCCCCCCCCCCCN=C(N)N", "cytotoxicity increase": "-0.515% [at 2.72 µM] (inactive)"}, {"smiles": "C=C(C)C(=O)OCCCCOC(=O)C(=C)C", "cytotoxicity increase": "-1.68% (inactive)"}, {"smiles": "COc1ccc(C(O)(c2cncnc2)C2CC2)cc1", "note": "(stereo not given)", "cytotoxicity increase": "-0.884% (inactive)"}]}]}
